Data on 24 compounds can be found in PubChem BioAssay (Tox21).

A number with no mark means an inactive call. Inconclusive results are not listed. Active and inactive are the calls of the source. Unless noted, calls come from the whole dose curve; as a rule, active = well fitted curve in the direction sought with a large enough effect in the repeat runs; inconclusive = weak or mixed curves; inactive = no such curve, though single readings can be large; an effect the other way counts as inactive or inconclusive.

A short description of experiment [1]: qHTS assay for small molecule agonists of the p53 signaling pathway (AID 651631; calls by dose curve; note: nearly all actives have a fitted effect of over 15% in size; note: potency is the fitted concentration of half-maximal effect). A digest of the protocol:
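HCT-116 cells carrying a stable p53 response element–beta-lactamase reporter were plated, rested 5 h at 37 °C, then exposed to compound in DMSO for 16 h at 37 °C; reporter activity was read as FRET substrate fluorescence after 2 h at room temperature.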
On the technique in general: qHTS replaces the single test concentration by a dilution series.

A short description of experiment [2]: qHTS assay for small molecule agonists of the p53 signaling pathway - cell viability (AID 651633; calls by dose curve; note: nearly all actives have a fitted effect of over 30% in size; note: potency is the fitted concentration of half-maximal effect). A digest of the protocol:
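Viability counter-read: CellTiter-Glo luminescence (30 min, room temperature) in the same p53RE-bla plates. These plates had been exposed to compounds for 16 h at 37 C.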

Experiment [3] in a line: qHTS assay for small molecule disruptors of the mitochondrial membrane potential - cell viability (AID 720634; calls by dose curve;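 note: human HepG2 liver cancer cells; series mostly up to about 83 µM; nearly all actives have a fitted effect of over 20% in size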). Put shortly: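 HepG2, 1 hr compound, 37 C. ATP luminescence via CellTiter-Glo, 30 min RT, same well as m-MPI.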
Experiment [4] is described as follows: qHTS assay to test for compound auto fluorescence at 590 nm (red) in HepG2 cells (AID 720674). A digest of the protocol: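 Red autofluorescence (Ex/Em 540/590 nm, Rose Bengal sodium equivalents) was measured in HepG2 cells, 2,000 per well in MEM plus 10% FBS, plated overnight at 37 C. Readings were taken 1 hr after adding 23 nL compound or DMSO, at 37 C and 5% CO2.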

Experiment [5] can be described thus: qHTS assay to test for compound auto fluorescence at 535 nm (green) in HepG2 cells (AID 720675).
A short description of experiment [6]: qHTS assay to test for compound auto fluorescence at 590 nm (red) in HEK293 cells (AID 720679). Put shortly: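 Intensity at 540nm excitation and 590nm emission is reported as Rose Bengal sodium-equivalent autofluorescence. Measurements followed overnight exposure (37C, 5% CO2) of HEK293 cells, 2,000 per well, to 23 nL compound.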
Experiment [7] can be described thus: qHTS assay for small molecules that induce genotoxicity in human embryonic kidney cells expressing luciferase-tagged ATAD5 - cell viability (AID 651634; calls by dose curve; note: nearly all actives have a fitted effect of over 25% in size). Put shortly:
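Viability read: CellTiter-Fluor fluorescence, 30 min at 37C. Cells: HEK293T, luciferase-tagged ATAD5. Exposure: 15.5 hr, 37C, 5% CO2, compound or DMSO vehicle.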

Experiment [8] can be described thus: qHTS assay for small molecules that induce genotoxicity in human embryonic kidney cells expressing luciferase-tagged ATAD5 (AID 651632). Note: nearly all actives have a fitted effect of over 15% in size. A digest of the protocol: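 Luminescent reporter readout, HEK293T ATAD5-luc line: 16 hr drug exposure (37C, 5% CO2) followed by Amplite, 30 min RT.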
A short description of experiment [9]: qHTS assay for small molecule disruptors of the mitochondrial membrane potential (AID 720635). Note: potency is the fitted concentration of half-maximal effect. A digest of the protocol: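 Mitochondrial membrane potential tracked with Mito-MPS dye, red aggregates (ex 540/em 590 nm) against green monomers (ex 490/em 535 nm). Compound treatment 1 hr at 37C, dye 30 min in HepG2.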
Experiment [10] can be described thus: qHTS assay to test for compound auto fluorescence at 460 nm (blue) in HEK293 cells (AID 720678). Put shortly: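 HEK293, 2,000 cells/well, 10% dialyzed FBS; attach 4-5 hr 37C; pin compound or DMSO; o/n 37C/5% CO2; fluorescence 405/460 nm; triamterene-equivalent units.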
% is set by controls: 0 for no effect and ±100 for the full control effect.

Take `CNS(=O)(=O)c1cc(C(=O)N2CCC(CCN3C4CCC3CC(n3c(C)nc5ccccc53)C4)(c3cccc(F)c3)CC2)c(Cl)cc1F` (stereo not drawn): in [1], the Potency result is “inactive”. In addition, in [2], the Potency was 48.6 µM (active). In addition, the compound was classed as inactive in [3], in [4], in experiment [5] and in experiment [6].

On to `COc1ccc(-c2cc(C(F)F)nn2-c2ccc(S(N)(=O)=O)cc2)cc1F`, for which the Potency entry in [1], in experiment [2] and in experiment [7] was “inactive” each time. Moreover, the result in [3], in experiment [4], in experiment [5] and in [6] was inactive.

Take `CC(C)OC(=O)c1ccccc1C(=O)OC(C)C`: the Potency entry in [8], in experiment [2], in experiment [7], in experiment [9] and in experiment [10] was “inactive” throughout. Besides, the compound was called inactive in experiment [3], in [4], in experiment [5] and in experiment [6].

As to `COc1ccc(-c2cc(=S)ss2)cc1`, the Potency entry in experiment [1], in [2], in experiment [7] and in experiment [10] was “inactive” throughout. Moreover, the outcome in experiment [3], in experiment [4] and in [6] was inactive. Also, in experiment [9], the Potency was 2.11 µM (active).

Take `c1ccc(CNc2ncnc3c2ncn3C2CCCCO2)cc1` (stereo not drawn): the Potency result in experiment [1], in [7] and in experiment [10] was “inactive” each time. The compound was classed as inactive in [4] and in [6].

Consider `CC(C)C(=O)OCCOc1ccccc1`, for which the Potency entry in experiment [1], in [2], in experiment [7] and in experiment [9] was “inactive” each time. The compound was classed as inactive in experiment [4], in [5] and in experiment [6].

As to `COc1cc(NS(=O)(=O)c2ccc(N)cc2)nc(C)n1`, the Potency entry in experiment [1], in [7], in [9] and in experiment [10] was “inactive” each time. The compound was called inactive in experiment [3], in [4], in [5] and in experiment [6].

Consider `O=C1[C@@H]2[C@H]3CC[C@H](C3)[C@@H]2C(=O)N1CCCCN1CCN(c2ncccn2)CC1`, for which the Potency result in experiment [8], in experiment [2], in [7], in [9] and in [10] was “inactive” each time. Further, the call in [3], in [4], in experiment [5] and in experiment [6] was inactive.

On to `O=C(NS(=O)(=O)/C=C/c1ccccc1)c1ccc(F)cc1Cl`, for which the Potency in [1] was 21.7 µM (active); in [9], 68.6 µM (active). The Potency result in experiment [7] and in experiment [10] was “inactive” each time. Besides, the call in experiment [3], in experiment [4] and in [6] was inactive.

Take `CC(=O)OC(C)C[N+](C)(C)C` (stereo not drawn): the Potency result in experiment [1] and in [7] was “inactive” in each case. In addition, in [4], the fluorescence, relative to Rose Bengal is 0.553% [at 18.6 µM]. Moreover, in experiment [5], the fluorescence, % of fluorescein control was 0.0253% [at 18.6 µM]. Besides, the fluorescence, % of triamterene in [10] was -0.423% [at 18.6 µM]. Moreover, the fluorescence, % of fluorescent control in experiment [6] was -0.334% [at 18.6 µM].

For `CCSC(=O)N(CC)CC`, the Potency result in experiment [1], in experiment [2], in experiment [7] and in [10] was “inactive” throughout. Further, the outcome in experiment [3], in [4], in experiment [5] and in [6] was inactive.

In the case of `COc1ccc(CCN(C)CCCN2CCc3cc(OC)c(OC)cc3CC2=O)cc1OC`, the Potency result in experiment [8], in experiment [2], in experiment [7], in experiment [9] and in [10] was “inactive” in each case. For the same compound, the compound was called inactive in experiment [3], in experiment [4], in experiment [5] and in experiment [6].

Turning to `CSCC[C@H](NC(=O)[C@H](Cc1c[nH]c2ccccc12)NC(=O)CCNC(=O)OC(C)(C)C)C(=O)N[C@@H](CC(=O)O)C(=O)N[C@@H](Cc1ccccc1)C(N)=O`, the Potency entry in [8], in experiment [2], in experiment [7], in [9] and in experiment [10] was “inactive” throughout. Also, the compound was classed as inactive in [3], in [4], in experiment [5] and in [6].

As to `CCCCCCCCCCCCCCCCCC(=O)OCC(CC)CCCC` (stereo not drawn), the Potency entry in [1], in experiment [2], in [7] and in [9] was “inactive” in each case. In addition, the outcome in [3], in [4], in experiment [5] and in experiment [6] was inactive.

Consider `CC[C@@H](CO)NCCN[C@@H](CC)CO`, for which the Potency entry in experiment [1], in [2], in [7] and in experiment [9] was “inactive” in each case. Further, in [3], the compound was classed as inactive. The fluorescence, relative to Rose Bengal in experiment [4] is -0.504% [at 18.6 µM]. Moreover, the fluorescence, % of fluorescent control in experiment [6] was -0.143% [at 18.6 µM].

Turning to `CC(C)c1ccc(C#N)cc1`, the Potency entry in experiment [1], in experiment [2], in experiment [7], in [9] and in [10] was “inactive” in each case. Moreover, the compound was classed as inactive in experiment [3], in [4], in [5] and in [6].

On to `CCNc1nc(N)nc(Cl)n1`, for which the Potency result in experiment [1], in experiment [2], in experiment [7] and in experiment [10] was “inactive” each time. The compound was classed as inactive in [4] and in [6].

For `CCCCC[C@H](O)/C=C/[C@H]1[C@H](O)CC(=O)[C@@H]1C/C=C\CCCC(=O)O`, the Potency entry in experiment [8], in [2], in [7], in [9] and in [10] was “inactive” throughout. Moreover, the result in experiment [3], in [4], in experiment [5] and in [6] was inactive.

Turning to `CC1CCCO1` (stereo not drawn), the Potency result in experiment [1], in experiment [2] and in [7] was “inactive” each time. For the same compound, the compound was called inactive in experiment [3], in experiment [4], in experiment [5] and in experiment [6].

Consider `O=C(O)c1ccc(O)cc1O`, for which the Potency entry in [1], in experiment [2], in [7] and in [10] was “inactive” throughout. For the same compound, the compound was classed as inactive in [3], in experiment [4] and in experiment [6].

Consider `C=C(C)C(=O)OCCC(F)(F)C(F)(F)C(F)(F)C(F)(F)C(F)(F)C(F)(F)F`, for which the Potency entry in experiment [1], in experiment [2], in experiment [7] and in experiment [9] was “inactive” each time. In addition, the compound was classed as inactive in [3], in experiment [4], in experiment [5] and in experiment [6].

With `Nc1nc2ccc(OC(F)(F)F)cc2s1`, the Potency in experiment [1] was 7.5 µM (active). Moreover, the Potency result in [2], in experiment [7] and in experiment [10] was “inactive” each time. For the same compound, the compound was classed as inactive in experiment [3], in experiment [4], in experiment [5] and in experiment [6].

For `O=C(O)CCCc1c[nH]c2ccccc12`, the Potency entry in experiment [1], in experiment [2], in experiment [7] and in experiment [10] was “inactive” throughout. In addition, the result in experiment [3], in [4], in experiment [5] and in experiment [6] was inactive.

Regarding `CCCCCC`, the Potency result in [1], in experiment [2], in [7] and in [10] was “inactive” in each case. The outcome in experiment [3], in [4], in experiment [5] and in experiment [6] was inactive.
